Experimental data from PubChem BioAssay (EPA / NIEHS).
Several values for one entry are separate records, joined by “and”; a condition that tells them apart may be missing. Equal values may be shown once. Records with an inconclusive call do not appear. Activity calls are given as the source filed them. The calls were made as follows: active = hit-call score of the fitted dose curve at least 0.9, where 1 is the maximum; inconclusive = response in the unintended direction; inactive = score below 0.9.

How the values were obtained:
[1] = target: human Vasopressin 1A Receptor (V1A), AVPR1A (gene 552) (UniProt P37288); test: NVS_GPCR_hV1A: NovaScreen (NVS) G Protein-Coupled Receptor Assay for human Vasopressin 1A Receptor (V1A) (AID 2283284)
Chain of human Vasopressin 1A Receptor (V1A), AVPR1A (gene 552) (P37288 whole entry, looked up): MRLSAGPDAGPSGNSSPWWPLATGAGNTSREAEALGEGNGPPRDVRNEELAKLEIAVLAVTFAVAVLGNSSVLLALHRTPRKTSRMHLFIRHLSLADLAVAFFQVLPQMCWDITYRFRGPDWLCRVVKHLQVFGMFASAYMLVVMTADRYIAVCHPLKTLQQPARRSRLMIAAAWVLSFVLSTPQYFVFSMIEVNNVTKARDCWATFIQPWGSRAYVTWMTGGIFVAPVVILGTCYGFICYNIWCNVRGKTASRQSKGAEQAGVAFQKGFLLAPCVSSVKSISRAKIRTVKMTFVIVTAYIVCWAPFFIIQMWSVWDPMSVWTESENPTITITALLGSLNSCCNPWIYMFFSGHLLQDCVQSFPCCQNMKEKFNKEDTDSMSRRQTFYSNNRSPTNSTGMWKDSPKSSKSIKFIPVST
Procedure, shortened: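 Cell-free radioligand displacement on human platelet preparations, 1.5 h incubation, filter-based scintillation counting. Chemicals first tested in duplicate at 25 uM; actives then run in concentration-response up to 50 uM, loss of signal fitted against DMSO.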

[2] = target: human Opioid Receptor Mu (Opiate Mu), OPRM1 (gene 4988) (UniProt P35372); test: NVS_GPCR_hOpiate_mu: NovaScreen (NVS) G Protein-Coupled Receptor Assay for human Opioid Receptor Mu (Opiate Mu) (AID 2283290);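 also: hits lower bound tracer signal versus DMSO meaning displacement of the ligand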
Chain of human Opioid Receptor Mu (Opiate Mu), OPRM1 (gene 4988) (P35372 whole entry, looked up): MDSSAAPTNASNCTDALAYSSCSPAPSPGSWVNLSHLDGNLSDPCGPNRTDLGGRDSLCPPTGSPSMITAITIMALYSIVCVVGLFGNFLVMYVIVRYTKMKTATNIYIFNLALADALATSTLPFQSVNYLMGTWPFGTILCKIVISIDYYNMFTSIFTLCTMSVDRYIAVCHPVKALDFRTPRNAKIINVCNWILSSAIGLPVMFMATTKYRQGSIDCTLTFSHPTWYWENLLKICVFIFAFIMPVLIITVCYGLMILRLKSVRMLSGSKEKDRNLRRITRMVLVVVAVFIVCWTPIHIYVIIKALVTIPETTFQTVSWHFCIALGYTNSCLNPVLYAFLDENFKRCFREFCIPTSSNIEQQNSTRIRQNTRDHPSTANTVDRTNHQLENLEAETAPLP
Procedure, shortened: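 Here, radioligand binding to CHO-extracted receptor was measured after 2.5 h using filter-based scintillation detection. Initial single-concentration screening used 25 uM in duplicate with plate controls; confirmed actives went to concentration-response testing.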

[3] = tested on: 5-hydroxytryptamine receptor 2C (pig); test: NVS_GPCR_p5HT2C: NovaScreen (NVS) G Protein-Coupled Receptor Assay for pig Serotonin, 5-Hydroxytryptamine Receptor 2C (5HT2C) (AID 2283288)
Procedure, shortened: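 Pig choroid plexus membranes; radioligand competitive binding, filter-based scintillation counting, read 1 h after dosing. Primary screen in duplicate at 25 uM; actives then run as concentration series; loss of signal versus DMSO baseline.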

[4] = target: mouse Cholecystokinin, CCK1 Receptor (CCKA), Cckar (gene 12425) (UniProt O08786); test: NVS_GPCR_mCCKAPeripheral: NovaScreen (NVS) G Protein-Coupled Receptor Assay for mouse Cholecystokinin, CCK1 Receptor (CCKA) (AID 2283285)
Chain of mouse Cholecystokinin, CCK1 Receptor (CCKA), Cckar (gene 12425) (O08786 whole entry, looked up): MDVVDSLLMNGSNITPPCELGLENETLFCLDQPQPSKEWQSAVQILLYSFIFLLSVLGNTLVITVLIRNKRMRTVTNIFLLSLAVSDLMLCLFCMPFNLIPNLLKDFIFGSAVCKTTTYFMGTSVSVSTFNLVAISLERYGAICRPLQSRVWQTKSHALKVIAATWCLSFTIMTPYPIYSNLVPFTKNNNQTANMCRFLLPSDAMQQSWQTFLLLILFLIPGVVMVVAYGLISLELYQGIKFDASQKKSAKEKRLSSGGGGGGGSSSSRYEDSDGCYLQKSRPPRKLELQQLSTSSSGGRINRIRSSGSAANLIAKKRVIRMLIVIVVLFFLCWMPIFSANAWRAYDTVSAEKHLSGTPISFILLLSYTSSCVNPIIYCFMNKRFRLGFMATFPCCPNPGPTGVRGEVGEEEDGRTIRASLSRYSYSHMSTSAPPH
Procedure, shortened: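 Radioligand competitive displacement on mouse pancreatic membranes, 2 h incubation; filter-based scintillation counting, loss of signal versus DMSO. Single-concentration screen at 25 uM in duplicate, actives retested in concentration-response up to 50 uM.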

[5] = target: rat Serotonin, 5-Hydroxytryptamine Receptor 1 (5HT1), Non-Selective Binding, Htr1a (gene 24473) (UniProt P19327); test: NVS_GPCR_r5HT1_NonSelective: NovaScreen (NVS) G Protein-Coupled Receptor Assay for rat Serotonin, 5-Hydroxytryptamine Receptor 1 (5HT1), Non-Selective Binding (AID 2283286)
Chain of rat Serotonin, 5-Hydroxytryptamine Receptor 1 (5HT1), Non-Selective Binding, Htr1a (gene 24473) (P19327 whole entry, looked up): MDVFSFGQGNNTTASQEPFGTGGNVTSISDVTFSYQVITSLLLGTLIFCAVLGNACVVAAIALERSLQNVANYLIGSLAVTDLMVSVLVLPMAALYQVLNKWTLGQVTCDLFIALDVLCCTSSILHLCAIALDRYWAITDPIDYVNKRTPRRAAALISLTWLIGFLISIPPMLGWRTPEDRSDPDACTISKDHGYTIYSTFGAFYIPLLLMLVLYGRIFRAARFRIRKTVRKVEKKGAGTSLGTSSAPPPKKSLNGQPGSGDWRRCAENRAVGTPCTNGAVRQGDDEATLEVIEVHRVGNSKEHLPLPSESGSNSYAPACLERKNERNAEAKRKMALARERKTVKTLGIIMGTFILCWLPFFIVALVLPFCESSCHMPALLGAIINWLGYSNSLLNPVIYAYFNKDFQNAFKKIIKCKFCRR
Procedure, shortened: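 Rat cortical membranes, radioligand displacement, 1 h incubation, read by filter scintillation. Primary screen in duplicate at 25 uM. Hits (e.g. ≥30% inhibition) went to concentration-response up to 50 uM, fitted as loss of binding versus DMSO.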

[6] = target: guinea pig Serotonin, 5-Hydroxytryptamine Receptor 4 (5HT4), HTR4 (gene 100135548) (UniProt O70528); test: NVS_GPCR_g5HT4: NovaScreen (NVS) G Protein-Coupled Receptor Assay for guinea pig Serotonin, 5-Hydroxytryptamine Receptor 4 (5HT4) (AID 2283294)
Chain of guinea pig Serotonin, 5-Hydroxytryptamine Receptor 4 (5HT4), HTR4 (gene 100135548) (O70528 whole entry, looked up): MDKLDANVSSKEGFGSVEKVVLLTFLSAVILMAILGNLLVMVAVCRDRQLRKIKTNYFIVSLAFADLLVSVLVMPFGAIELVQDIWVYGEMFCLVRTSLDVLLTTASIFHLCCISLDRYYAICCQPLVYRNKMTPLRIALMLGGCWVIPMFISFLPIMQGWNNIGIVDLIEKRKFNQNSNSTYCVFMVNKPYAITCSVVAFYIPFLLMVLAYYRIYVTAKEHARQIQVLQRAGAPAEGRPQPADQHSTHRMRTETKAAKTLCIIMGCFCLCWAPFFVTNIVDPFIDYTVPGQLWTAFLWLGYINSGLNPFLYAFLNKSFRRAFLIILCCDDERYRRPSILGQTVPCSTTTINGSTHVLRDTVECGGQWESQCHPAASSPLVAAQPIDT
Procedure, shortened: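 Guinea pig striatal membranes; radioligand competitive displacement, filtration and scintillation counting after 1 h. Primary screen in duplicate at 25 uM; actives then tested in concentration series; loss of binding signal fitted relative to DMSO.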

[7] = target: rat Adrenergic Receptor, Beta (Adrb), Non-selective Binding, Adrb1 (gene 24925) (UniProt P18090); test: NVS_GPCR_rAdrb_NonSelective: NovaScreen (NVS) G Protein-Coupled Receptor Assay for rat Adrenergic Receptor, Beta (Adrb), Non-selective Binding (AID 2283298)
Procedure, shortened: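 Non-selective beta-adrenergic radioligand binding in rat cortical membranes, 1 h incubation, filter-based scintillation read-out. Primary screen 25 uM in duplicate; hits retested in concentration-response up to 50 uM, DMSO baseline.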

[8] = target: rat Serotonin, 5-Hydroxytryptamine Receptor (5HT), Non-Selective Binding, Htr1a (gene 24473) (UniProt P19327); test: NVS_GPCR_r5HT_NonSelective: NovaScreen (NVS) G Protein-Coupled Receptor Assay for rat Serotonin, 5-Hydroxytryptamine Receptor (5HT), Non-Selective Binding (AID 2283295)
Chain of rat Serotonin, 5-Hydroxytryptamine Receptor (5HT), Non-Selective Binding, Htr1a (gene 24473) (P19327 whole entry, looked up): as the sequence (P19327 whole entry, looked up) above
Procedure, shortened: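 Radioligand displacement on rat cortical membranes, 1 h incubation, filter-based scintillation counting. Primary duplicates at 25 uM, actives retested in concentration series; loss of signal fitted against DMSO as baseline.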

[9] = tested on: rat Adrenergic, Alpha 1B Receptor (Adra1B), gene 24173; test: NVS_GPCR_rAdra1B: NovaScreen (NVS) G Protein-Coupled Receptor Assay for rat Adrenergic, Alpha 1B Receptor (Adra1B) (AID 2283297)
Procedure, shortened: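 Rat liver membranes, radioligand displacement with filter-based scintillation detection, 1 h incubation. Primary screen in duplicate at 25 uM; actives retested in concentration series; activity relative to DMSO.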

[10] = target: rat Adrenergic Receptor, Alpha 2 (Adra2), Non-selective Binding, Adra2a (gene 25083) (UniProt P22909); test: NVS_GPCR_rAdra2_NonSelective: NovaScreen (NVS) G Protein-Coupled Receptor Assay for rat Adrenergic Receptor, Alpha 2 (Adra2), Non-selective Binding (AID 2283299)
Chain of rat Adrenergic Receptor, Alpha 2 (Adra2), Non-selective Binding, Adra2a (gene 25083) (P22909 whole entry, looked up): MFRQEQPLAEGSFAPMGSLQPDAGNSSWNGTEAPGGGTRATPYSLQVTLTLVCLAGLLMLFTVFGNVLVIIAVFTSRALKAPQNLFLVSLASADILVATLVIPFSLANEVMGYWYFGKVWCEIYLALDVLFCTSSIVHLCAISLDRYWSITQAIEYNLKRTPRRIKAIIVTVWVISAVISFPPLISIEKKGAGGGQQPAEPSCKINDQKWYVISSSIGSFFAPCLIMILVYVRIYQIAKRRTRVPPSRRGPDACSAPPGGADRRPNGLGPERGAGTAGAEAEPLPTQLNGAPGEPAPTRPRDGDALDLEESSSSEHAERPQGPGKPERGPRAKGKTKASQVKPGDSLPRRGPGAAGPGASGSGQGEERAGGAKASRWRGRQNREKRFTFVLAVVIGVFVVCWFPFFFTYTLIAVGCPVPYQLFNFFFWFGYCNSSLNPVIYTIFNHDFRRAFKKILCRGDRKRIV
Procedure, shortened: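 Rat cortical membranes, radioligand competitive displacement read by filter-based scintillation counting 1.25 hours after dosing. Primary screen in duplicate at 25 uM; actives followed up in concentration series.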

[11] = target: rat Histamine Receptor (H3), Hrh3 (gene 85268) (UniProt Q9QYN8); test: NVS_GPCR_rH3: NovaScreen (NVS) G Protein-Coupled Receptor Assay for rat Histamine Receptor (H3) (AID 2283303)
Chain of rat Histamine Receptor (H3), Hrh3 (gene 85268) (Q9QYN8 whole entry, looked up): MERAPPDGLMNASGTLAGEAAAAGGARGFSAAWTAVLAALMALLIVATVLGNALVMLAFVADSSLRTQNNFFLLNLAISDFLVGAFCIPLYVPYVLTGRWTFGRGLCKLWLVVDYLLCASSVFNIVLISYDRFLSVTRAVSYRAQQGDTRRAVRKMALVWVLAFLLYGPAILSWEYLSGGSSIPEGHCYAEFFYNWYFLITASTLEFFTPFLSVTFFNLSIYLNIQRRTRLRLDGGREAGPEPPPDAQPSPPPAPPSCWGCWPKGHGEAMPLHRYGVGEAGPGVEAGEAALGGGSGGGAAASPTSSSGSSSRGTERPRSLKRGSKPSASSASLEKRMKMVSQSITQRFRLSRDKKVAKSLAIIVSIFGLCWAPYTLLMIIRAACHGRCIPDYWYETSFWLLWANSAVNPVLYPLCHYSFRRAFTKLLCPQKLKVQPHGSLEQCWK
Procedure, shortened: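 Rat forebrain membranes incubated 1 h with compound; radioligand displacement measured by filter-based scintillation counting. Single-concentration duplicates at 25 µM, then concentration-response up to 50 µM, relative to DMSO.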

[12] = target: Adra2b (gene 24174) (UniProt P19328); test: NVS_GPCR_rmAdra2B: NovaScreen (NVS) G Protein-Coupled Receptor Assay for hybird cells Adrenergic, Alpha 2B Receptor (Adra2B) (AID 2283306)
Chain of Adra2b (gene 24174) (P19328 whole entry, looked up): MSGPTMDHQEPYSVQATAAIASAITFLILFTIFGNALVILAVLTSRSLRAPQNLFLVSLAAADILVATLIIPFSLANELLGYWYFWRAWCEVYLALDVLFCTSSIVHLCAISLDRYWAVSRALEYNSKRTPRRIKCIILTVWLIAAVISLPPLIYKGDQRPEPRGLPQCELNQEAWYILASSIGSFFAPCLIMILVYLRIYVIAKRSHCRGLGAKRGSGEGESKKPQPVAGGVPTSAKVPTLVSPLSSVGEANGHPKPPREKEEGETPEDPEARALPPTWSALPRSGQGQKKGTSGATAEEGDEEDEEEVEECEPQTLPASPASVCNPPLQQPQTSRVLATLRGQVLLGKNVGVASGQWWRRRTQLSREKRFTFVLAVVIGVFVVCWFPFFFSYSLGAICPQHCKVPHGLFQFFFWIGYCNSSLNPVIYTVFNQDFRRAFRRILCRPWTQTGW
Procedure, shortened: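 Radioligand filter-binding assay on membrane proteins from neuroglioma/blastoma hybrid cells (rodent), 1 h after dosing; scintillation counting, loss of signal vs DMSO. Primary screen in duplicate at 25 uM, actives then run in concentration series.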

[13] = target: rat Opioid Receptor, Non-selective Sodium (Na+) Binding, Oprm1 (gene 25601) (UniProt P33535); test: NVS_GPCR_rOpiate_NonSelectiveNa: NovaScreen (NVS) G Protein-Coupled Receptor Assay for rat Opioid Receptor, Non-selective Sodium (Na+) Binding (AID 2283311)
Chain of rat Opioid Receptor, Non-selective Sodium (Na+) Binding, Oprm1 (gene 25601) (P33535 whole entry, looked up): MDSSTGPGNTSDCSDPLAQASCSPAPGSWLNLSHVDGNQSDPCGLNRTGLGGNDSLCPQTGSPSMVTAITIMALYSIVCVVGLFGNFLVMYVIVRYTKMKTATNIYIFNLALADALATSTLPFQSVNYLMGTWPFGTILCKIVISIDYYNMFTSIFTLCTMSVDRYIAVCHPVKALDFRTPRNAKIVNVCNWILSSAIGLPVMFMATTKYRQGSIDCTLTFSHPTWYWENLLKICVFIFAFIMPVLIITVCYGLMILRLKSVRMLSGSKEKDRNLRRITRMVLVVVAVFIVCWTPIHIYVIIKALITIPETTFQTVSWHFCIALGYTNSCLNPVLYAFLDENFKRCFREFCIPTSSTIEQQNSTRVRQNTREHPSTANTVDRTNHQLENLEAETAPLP
Procedure, shortened: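 Rat forebrain membranes, radioligand displacement with filter scintillation counting, 1.5 h incubation. Screened in duplicate at 25 µM; hits then run in concentration-response up to 50 µM; loss of binding fitted versus DMSO.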

[14] = target: human Orphanin, Opioid Related Nociceptin Receptor 1 (ORL1), OPRL1 (gene 4987) (UniProt P41146); test: NVS_GPCR_hORL1: NovaScreen (NVS) G Protein-Coupled Receptor Assay for human Orphanin, Opioid Related Nociceptin Receptor 1 (ORL1) (AID 2283283)
Chain of human Orphanin, Opioid Related Nociceptin Receptor 1 (ORL1), OPRL1 (gene 4987) (P41146 whole entry, looked up): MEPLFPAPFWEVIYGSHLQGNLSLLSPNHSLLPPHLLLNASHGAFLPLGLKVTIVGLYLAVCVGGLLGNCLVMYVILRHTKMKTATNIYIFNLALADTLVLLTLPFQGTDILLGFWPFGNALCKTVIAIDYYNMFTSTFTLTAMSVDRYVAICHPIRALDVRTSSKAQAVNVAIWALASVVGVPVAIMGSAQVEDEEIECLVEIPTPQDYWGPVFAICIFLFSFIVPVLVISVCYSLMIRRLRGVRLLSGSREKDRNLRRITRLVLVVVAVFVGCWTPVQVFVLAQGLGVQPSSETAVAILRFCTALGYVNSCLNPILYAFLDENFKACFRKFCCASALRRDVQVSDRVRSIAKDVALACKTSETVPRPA
Procedure, shortened: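 Filter-based radioligand displacement with receptor extracted from HEK293 cells, read 1 hour after dosing by scintillation counting. Duplicate single-point screen at 25 uM; qualifying chemicals then run in concentration-response to 50 uM, analysed relative to DMSO.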

[15] = target: rat Adrenergic, Alpha 1A Receptor (Adra1A), Adra1a (gene 29412) (UniProt P43140); test: NVS_GPCR_rAdra1A: NovaScreen (NVS) G Protein-Coupled Receptor Assay for rat Adrenergic, Alpha 1A Receptor (Adra1A) (AID 2283296)
Procedure, shortened: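 Rat cortical membranes pretreated with chlorethyl clonidine; competitive radioligand displacement, 1 h. Filter-based scintillation counting. Primary screen in duplicate at 25 uM, actives followed in concentration series.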

[16] = target: rat Neurokinin-1 Receptor (NK1), Tacr1 (gene 24807) (UniProt P14600); test: NVS_GPCR_rNK1: NovaScreen (NVS) G Protein-Coupled Receptor Assay for rat Neurokinin-1 Receptor (NK1) (AID 2283309)
Procedure, shortened: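 Rat submaxillary gland membranes; radioligand displacement read by filter-based scintillation counting after 1 h. Primary screen in duplicate at 25 uM; actives retested in concentration series; loss of binding fitted versus DMSO.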

[17] = tested on: rabbit Platelet Activating Factor Receptor (PAF), gene 100354046; test: NVS_GPCR_rabPAF: NovaScreen (NVS) G Protein-Coupled Receptor Assay for rabbit Platelet Activating Factor Receptor (PAF) (AID 2283287)
Procedure, shortened: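 Rabbit platelet membrane preparation; radioligand displacement read by filter-based scintillation counting 1 h after dosing, loss of signal versus DMSO. Primary screen in duplicate at 25 uM, actives followed up in concentration series.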

[18] = target: rat Adrenergic, Alpha 1, Non-selective Receptor (Adra1), Adra1a (gene 29412) (UniProt P43140); test: NVS_GPCR_rAdra1_NonSelective: NovaScreen (NVS) G Protein-Coupled Receptor Assay for rat Adrenergic, Alpha 1, Non-selective Receptor (Adra1) (AID 2283289)
Procedure, shortened: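 Rat forebrain membranes; radioligand displacement read by filter-based scintillation counting 1 h after dosing. Primary screen in duplicate at 25 uM; hits (e.g. ≥30% inhibition) rerun as concentration–response to 50 uM max. Fitted versus DMSO.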

[19] = target: mouse Cholecystokinin, CCK2 Receptor (CCKB), Cckbr (gene 12426) (UniProt P56481); test: NVS_GPCR_mCKKBCentral: NovaScreen (NVS) G Protein-Coupled Receptor Assay for mouse Cholecystokinin, CCK2 Receptor (CCKB) (AID 2283293)
Procedure, shortened: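 Radioligand displacement binding on mouse forebrain membranes, 2 h exposure, filter-based scintillation counting. Primary screen in duplicate at 25 uM; actives (e.g. ≥30% inhibition) retested in concentration-response up to 50 uM; loss of binding signal relative to DMSO.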

[20] = target: rat Somatostatin Receptor (SST), Sstr1 (gene 25033) (UniProt P28646); test: NVS_GPCR_rSST: NovaScreen (NVS) G Protein-Coupled Receptor Assay for rat Somatostatin Receptor (SST) (AID 2283314)
Procedure, shortened: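 Rat forebrain membranes; radioligand displacement read by filter-based scintillation counting 1 h after dosing. Primary screen in duplicate at 25 uM. Actives (e.g., 30% inhibition) were rerun as concentration-response to 50 uM max and fitted against DMSO.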

SMILES: CCCCC(CC)C(=O)O (stereo not drawn)
- outcome [1]: inactive

SMILES: C=CC(=C)CC/C=C(\C)CCC=C(C)C
- outcome [2]: inactive

SMILES: CCCCCCCCCCCCOS(=O)(=O)O
- outcome [3]: inactive
- AC50 [2]: 25 µM (active)

SMILES: CCCCCCCCCCCCCCCCCC[N+](C)(C)Cc1ccccc1
- AC50 [2]: 2.17 µM (active)

SMILES: O=C(CCCN1CCC(O)(c2ccc(Cl)cc2)CC1)c1ccc(F)cc1
- AC50 [4]: 37.3 µM (active)
- outcome [5]: inactive
- AC50 [6]: 1.75 µM (active)
- AC50 [7]: 18.2 µM (active)

SMILES: CCC(C)c1ccccc1O (stereo not drawn)
- AC50 [3]: 11.5 µM (active)

SMILES: CN(C)CCOC(c1ccccc1)c1ccccc1
- AC50 [5]: 6.56 µM (active)
- outcome [2]: inactive
- outcome [6]: inactive
- AC50 [8]: 7.06 µM (active)
- AC50 [9]: 9.65 µM (active)
- AC50 [10]: 8.43 µM (active)
- outcome [11]: inactive
- AC50 [12]: 3.12 µM (active)
- outcome [13]: inactive

SMILES: N=C(N)c1ccc(OCCCCCOc2ccc(C(=N)N)cc2)cc1
- AC50 [14]: 27.8 µM (active)
- AC50 [5]: 3.44 µM (active)
- AC50 [3]: 10.2 µM (active)
- AC50 [6]: 2.4 µM (active)
- AC50 [8]: 14 µM (active)
- AC50 [15]: 1.32 µM (active)
- AC50 [9]: 1.06 µM (active)
- AC50 [10]: 3.49 µM (active)
- AC50 [11]: 0.362 µM (active)
- AC50 [12]: 9.06 µM (active)
- outcome [16]: inactive
- AC50 [13]: 18.4 µM (active)

SMILES: CS(=O)(=O)c1ccc([C@@H](CC2CCCC2)C(=O)Nc2cnccn2)cc1Cl
- outcome [1]: inactive

SMILES: O=C1OC2(c3ccccc31)c1cc(I)c(O)c(I)c1Oc1c2cc(I)c(O)c1I
- AC50 [2]: 0.0269 µM (active)

SMILES: CCCCc1oc2ccccc2c1C(=O)c1cc(I)c(OCCN(CC)CC)c(I)c1
- outcome [1]: inactive
- AC50 [4]: 21.6 µM (active)
- AC50 [17]: 22.5 µM (active)
- AC50 [18]: 24.5 µM (active)
- AC50 [6]: 15.7 µM (active)
- AC50 [9]: 9.13 µM (active)
- AC50 [10]: 10.8 µM (active)
- AC50 [11]: 6.48 µM (active)
- AC50 [12]: 11.4 µM (active)

SMILES: NC(=NCCCCCCN=C(N)/N=C(\N)Nc1ccc(Cl)cc1)/N=C(\N)Nc1ccc(Cl)cc1
- AC50 [14]: 4.71 µM (active)
- AC50 [2]: 3.32 µM (active) and 3.04 µM (active)
- AC50 [10]: 17.6 µM (active)

SMILES: CN(C)c1ccc(C(=C2C=CC(=[N+](C)C)C=C2)c2ccccc2)cc1
- AC50 [2]: 6.79 µM (active) and 6.47 µM (active)
- AC50 [10]: 8.31 µM (active) and 7.55 µM (active)

SMILES: COC1=CC(=O)C[C@@H](C)[C@]12Oc1c(Cl)c(OC)cc(OC)c1C2=O
- AC50 [10]: 3.69 µM (active)

SMILES: CC(C)(C)c1ccc(O)c(O)c1
- AC50 [2]: 17.4 µM (active)

SMILES: CN(Cc1cnc2nc(N)nc(N)c2n1)c1ccc(C(=O)N[C@@H](CCC(=O)O)C(=O)O)cc1
- outcome [3]: inactive
- outcome [2]: inactive
- outcome [19]: inactive
- AC50 [20]: 3.06 µM (active)
